Entries with a potency or affinity are not part of this list. Activity calls are given as the source filed them.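 Rule for the calls: active = CTGF level falls with dose and the fitted half-maximal dose is at most twice the top valid dose; inconclusive = flat fit with 30 to 70% drop, or a poor fit; inactive = the rest.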
Test: YAP1 pathway inhibition via CTGF transcript levels, dose response, cell-based, DLD1 colon cancer, RT-qPCR, cherry-pick (AID 1053122)
Details: DLD1 CTGF mRNA (YAP1 pathway), 24 h; series mostly up to 26 µM; CTGF expression fold change (lower = inhibition): at the top concentration

CTGF expression fold change (lower = inhibition), inactive:
O=C(Nc1cccc(F)c1)N1CCCCN2[C@H](C1)[C@H](c1ccc(C#Cc3cccnc3)cc1)[C@@H]2CO 0.636 unspecified
C[C@@H]1CN([C@@H](C)CO)C(=O)c2cc(C#Cc3ccccc3)cnc2O[C@@H]1CN(C)C(=O)c1ccccc1 0.83 unspecified
C[C@@H]1CN([C@H](C)CO)S(=O)(=O)c2ccc(C#Cc3ccccc3F)cc2O[C@@H]1CN(C)C(=O)Cc1cccnc1 0.777 unspecified
CCCNC(=O)N1[C@H](C#N)[C@@H](c2ccc(C#Cc3cccc(F)c3)cc2)[C@@H]1CO 0.779 unspecified
C/C=C/c1cccc(-c2nc(C(=O)Nc3nccs3)cc3c2[C@@H](CCO)N(C(=O)NC(C)C)C3)c1 0.85 unspecified
CS(=O)(=O)N1CC(=O)N2[C@H](C1)[C@@H](c1ccc(C#Cc3ccc(F)cc3)cc1)[C@@H]2CO 0.547 unspecified
O=C(Nc1ccc2c(c1)[C@H]1C[C@@H](CC(=O)N3CCc4ccccc4C3)O[C@@H](CO)[C@H]1O2)c1ccc2c(c1)OCO2 0.505 unspecified
C[C@@H]1CN([C@@H](C)CO)C(=O)c2ccccc2-c2ccccc2CO[C@H]1CN(C)C(=O)Nc1ccc(-c2ccccc2)cc1 0.477 unspecified
CC(C)NC(=O)N[C@@H]1CC[C@H](CC(=O)NCCCN(C)C)O[C@@H]1CO 1.05 unspecified
CCS(=O)(=O)Nc1ccc2c(c1)C(=O)N(C)[C@H]1CC[C@H](CC(=O)N3CCN(C)CC3)O[C@H]1CO2 0.968 unspecified
COc1ccccc1C#Cc1ccc([C@H]2[C@H](CO)N3CCCCN(C(=O)C4CCC4)C[C@@H]23)cc1 0.394 unspecified
O=C(Nc1ccccc1)[C@@H]1[C@@H](CO)[C@@H]2Cn3c(cccc3=O)[C@H]1N2C(=O)c1ccc(F)cc1 1.04 unspecified
C[C@@H]1CN([C@@H](C)CO)C(=O)c2ccccc2-c2ccccc2CO[C@@H]1CN(C)S(=O)(=O)c1cn(C)cn1 0.921 unspecified
COc1ccc2c3c([nH]c2c1)[C@H](CO)NCC31CCN(C(=O)Cc2cccnc2)CC1 1.08 unspecified
Cc1ccc(S(=O)(=O)N[C@H]2C=C[C@H](CC(=O)NCc3ccc(Cl)c(Cl)c3)O[C@H]2CO)cc1 1.01 unspecified
O=C(CC1CC1)N1CC(=O)N2[C@H](CO)[C@@H](c3ccc(C#Cc4cccc(F)c4)cc3)[C@H]2C1 0.722 unspecified
COc1ccc(S(=O)(=O)Nc2ccc3c(c2)C(=O)N([C@@H](C)CO)C[C@H](C)[C@@H](CN(C)S(=O)(=O)c2ccc(Cl)cc2)OCCCC[C@@H](C)O3)cc1 0.635 unspecified
CCNC(=O)c1cc2c(c(-c3cccc(-c4ccccc4F)c3)n1)[C@@H](CCO)N(C(=O)CC1CC1)C2 0.698 unspecified
CN1C(=O)c2cc(NC(=O)Cc3cccs3)ccc2OC[C@@H]2O[C@@H](CC(=O)NCCc3ccncc3)CC[C@H]21 1.3 unspecified [at 23.5 µM]
COc1cccc(-c2ccc([C@@H]3[C@@H](C#N)N(C(=O)Cc4ccncc4)[C@@H]3CO)cc2)c1 1.22 unspecified
Cc1ccc(S(=O)(=O)Nc2ccc3c(c2)C(=O)N([C@H](C)CO)C[C@@H](C)[C@H](CN(C)S(=O)(=O)c2cccs2)OCCCC[C@@H](C)O3)cc1 0.627 unspecified
COc1cccc(C#Cc2ccc3c(c2)O[C@@H](CN(C)C(=O)CN2CCOCC2)[C@@H](C)CN([C@@H](C)CO)S3(=O)=O)c1 1.13 unspecified
CO[C@H]1CN(C)C(=O)c2cc(NC(=O)Nc3ccccc3F)ccc2OC[C@H](C)N(CCC(F)(F)F)C[C@@H]1C 0.848 unspecified
CC(C)(C)S(=O)N1Cc2cc(C(=O)NCc3ccc4c(c3)OCO4)nc(-c3cccc(-c4cccc(F)c4)c3)c2[C@@H]1CCO (stereo not given in full) 0.914 unspecified
O=C(Nc1ccc(C(F)(F)F)cc1)Nc1ccc2c(c1)[C@H]1C[C@H](CC(=O)N3CCc4ccccc4C3)O[C@@H](CO)[C@H]1O2 0.502 unspecified
COc1ccccc1C(=O)Nc1ccc2c(c1)C(=O)N(C)C[C@H](OC)[C@@H](C)CN(C(C)=O)[C@@H](C)CO2 0.589 unspecified
C[C@@H]1CN([C@H](C)CO)C(=O)CCCn2nncc2CO[C@@H]1CN(C)Cc1cccc(C(F)(F)F)c1 0.647 unspecified
C[C@H](CO)N1C[C@H](C)[C@H](CN(C)Cc2ccc(Oc3ccccc3)cc2)OCc2ccccc2-c2ccccc2C1=O 0.56 unspecified [at 23.5 µM]
C[C@@H]1CN([C@@H](C)CO)C(=O)Cc2cc(NC(=O)C3CCCCC3)ccc2O[C@@H]1CN(C)Cc1ccc(Cl)c(Cl)c1 0.922 unspecified [at 23.5 µM]
O=S(=O)(c1ccccc1)N1CCCCN2[C@H](C1)[C@@H](c1ccc(C#CC3CCCC3)cc1)[C@@H]2CO 0.972 unspecified
